# A selection: hits, their analogues and other compounds. The true share with any hit is near 19%.
# IL1B secr inh = inflammasome signaling inhibition, IL-1 beta readout; THP-1 LPS/ATP IL-1B secretion, AlphaLISA, 16 h; hits give low values; activity change, % at 57.5 µM; 360,000 tested, 4.7% active; AID 743279; in the data active = activity change below about -50%; inconclusive = mostly about -30% to -49%
#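 Secreted IL-1B measured by AlphaLISA bead assay after 16 h compound exposure of THP-1 cells; compounds (final up to 57.5 uM) added 1 h before LPS (250 ng/mL) and ATP (1.25 mM) stimulation; lower signal means less secretion.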
# DT40 TDP1 no CPT = qHTS for Inhibitors of human tyrosyl-DNA phosphodiesterase 1 (TDP1): qHTS in cells in absence of CPT; DT40 Tdp1-/- hTDP1 cells, no CPT, ATP luminescence, 48 h; Potency, µM (doses to about 46.2 µM), for the others: top-dose activity change, negative = growth inhibition, most hits filed as inhibitors; 420,000 tested, 15% active; note: potency is the fitted concentration of half-maximal effect; nearly all actives have a fitted effect of over 55% in size
#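 Growth of hTDP1-complemented DT40 Tdp1-knockout cells is measured by ATP luminescence after at least 48 hr compound exposure at 37 °C, with DMSO substituting for the 20 nM CPT used in the parallel screen.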
# HT1080-NT tox = kills 2HG-producing HT-1080-NT fibrosarcoma cells; HT-1080-NT fibrosarcoma viability, CellTiter-Glo ATP luminescence, 48 h; Potency, µM (top dose mostly 46.1 µM), for the others: at the highest dose activity, negative = less viability, most hits filed as cytotoxic; 360,000 tested, 1.6% active; AID 686970;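 note: NT is the 2HG producing partner of a matched IDH1 knockdown line; potency is the fitted concentration of half-maximal effect; 0% = DMSO-treated cells and -100% = media-only wells without cells; nearly all actives have a fitted effect of over 55% in size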
#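 Viability by CellTiter-Glo luminescence after 48 h compound exposure at 37C of HT-1080-NT cells (750/well, RPMI, 5% FBS). % activity scaled between DMSO wells and medium-only wells, then curve-fitted and categorized by curve class.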
# ELG1 repair inh = blocks ELG1-dependent DNA repair in HEK293T cells. AID 504467. HEK293T ELG1-luciferase reporter, luminescence, 16 h; DNA damage induced by 5-fluorouridine. 330,000 tested, 2.3% active. Potency, µM (top dose mostly 46.1 µM), without a hit: top-dose activity change, negative = inhibition, usual class: inhibitors; note: potency is the fitted concentration of half-maximal effect; nearly all actives have a fitted effect of over 55% in size
#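 Step one: seed 2,000 cells per well. Step two: pin-transfer compound or DMSO alongside 5-fluorouridine. Step three: incubate 16 hr, 37 °C, 5% CO2. Step four: add ONE-Glo, wait 30 min, read luminescence.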
# HT1080 IDH1KD tx = HT-1080 IDH1 knockdown cell toxicity (counter line) | HT-1080 IDH1 knockdown viability, ATP luminescence, 48 h | Potency, µM (highest dose often 46.1 µM), for the others: at the highest dose activity, negative = toxicity, actives largely listed as cytotoxic | 360,000 tested, 2% active | AID 686971;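 note: potency is the fitted concentration of half-maximal effect; 0% = DMSO wells and -100% = cell-free medium wells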
#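 Cytotoxicity counter-line: IDH1KD HT-1080, 48 h, CellTiter-Glo. Curves classed by r2, magnitude and activity.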
# TDP1 cell CPT = growth inhibition of DT40 Tdp1-/-;hTDP1 cells with camptothecin (screen for TDP1 inhibitors); 420,000 tested, 12% active; Potency, µM (titrated, usually from 46.2 µM), without a hit: top-dose activity change, negative = growth inhibition, most hits filed as inhibitors; chicken DT40 Tdp1-/-;hTDP1 cells + 20 nM CPT, ATP luminescence, 48 h; note: potency is the fitted concentration of half-maximal effect; nearly all actives have a fitted effect of over 55% in size
#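 Cell growth measured by CellTiter-Glo luminescence after a minimum 48 h, 37 C compound exposure with 20 nM CPT in Tdp1-knockout DT40 cells stably expressing hTDP1, seeded 400/well; qHTS titration format.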
# * marks the source's active call; other numbers are inactive results; ? = inconclusive; nt = no result shown; [ ] = another dose, or the depositor's remark. Unless noted, calls come from the whole dose curve; as a rule, active = well fitted curve in the direction sought with a large enough effect; inconclusive = small, poorly fitted or top-dose-only effect, or another doubt; inactive = no such curve, though single readings can be large; an effect the other way counts as inactive or inconclusive. Unless noted, % is set by controls: 0 for no effect and ±100 for the full control effect.
SMILES,IL1B secr inh,DT40 TDP1 no CPT,HT1080-NT tox,ELG1 repair inh,HT1080 IDH1KD tx,TDP1 cell CPT
CCCc1nc2sc3c(SCC(=O)NCc4ccco4)ncnc3c2c2c1CCC2,-6.1,18.4µM*,-7.0%,?,-3.4%,?
N#CC1=CN(Cc2ccccc2)C=C(/C=N/Nc2ccccc2)C1,-79.6*,?,?,-12.1%,?,?
O=C(Nc1ccc(Cl)c(-c2nc3ccccc3o2)c1)c1cccc2c(Cl)cccc12,nt,-4.9%,nt,nt,nt,3.6%
CCOC(=O)C(=O)C1=CN(Cc2ccccc2)C=C(C#N)C1,-0.4,-3.9%,18.0%,0.9%,-0.1%,-0.2%
CCc1ccccc1N1C(=O)N(Cc2cc(=O)n3ccccc3n2)c2ccccc2S1(=O)=O,nt,18.4µM*,nt,nt,nt,23.1µM*
COc1ccc(-c2noc(CCC(=O)NCCN3CCN(c4ccccc4F)CC3)n2)cc1,-10.5,14.6µM*,-5.4%,?,-1.5%,16.4µM*
COc1cccc(S(=O)(=O)Nc2ccc(C(=O)Nc3ccncc3)cc2)c1,11.8,?,6.3%,?,9.0%,13µM*
CCN1C(=O)[C@H]2[C@@H](c3ccc(-c4ccc(Cl)c(Cl)c4)cc3)N[C@@](Cc3ccccc3)(C(=O)OC)[C@H]2C1=O,-11.9,14.6µM*,-22.5%,-1.6%,0.0%,23.1µM*
O=C(C[N+]1(CCO)CCOCC1)c1cccs1,nt,0.7%,nt,nt,nt,2.4%
Cc1ccc(C)c2[nH]c(=O)c(CN(CCN3CCCC3)C(=O)Nc3ccc(F)cc3)cc12,?,14.6µM*,16.4µM*,?,?,?
COc1ccccc1C1CCN(C(=O)c2cnn(-c3ccccc3)c2C)CC1,-6.8,14.6µM*,-0.6%,?,-7.1%,20.6µM*
Cc1ccc(NC(=O)C2CCN(S(=O)(=O)c3cccc4nonc34)CC2)nc1,7.9,-14.5%,1.4%,20.6µM*,-4.4%,-6.4%
COc1cccc(CNc2ncnc3sc(C(=O)N4CCOCC4)c(C)c23)c1OC,nt,1.0%,nt,nt,nt,-4.4%[9.04 µM]
COc1ccccc1CC(=O)Nc1ccc(-c2noc(COc3ccc(Br)cc3)n2)cc1,-12.5,-27.2%,?,14.7%,?,-18.4%
CCCOc1ccc(Cn2cnc3ccccc32)cc1,-12.8,13µM*,-6.0%,-7.8%,-13.3%,?
CCOC(=O)N1CCN(CCc2ccccc2)CC1,-2.4,-12.7%,5.6%,1.0%,14.1%,2.6%
O=C1CSC2(C(=O)N(Cc3cccc(C(F)(F)F)c3)c3ccccc32)N1c1ccc(F)c(F)c1 (stereo not drawn),nt,16.4µM*,nt,nt,nt,20.6µM*
COc1ccc(NC2C=CS(=O)(=O)C2)c(OC)c1 (stereo not drawn),-61.0*,-13.7%,-6.7%,13.1%,-11.4%,-15.8%
O=S(=O)(c1cc(F)ccc1F)N1CCN(C2CCCCC2)CC1,11.6,?,1.5%,-3.3%,0.1%,-17.7%
CC(C)C[C@H]1CN([C@@H](CC(C)C)CN2CCCC2CN2C(=S)NC[C@@H]2Cc2ccccc2)C(=S)N1CCc1ccccc1 (stereo partly drawn),12.0,?,-3.1%,nt,2.8%,?
COc1ccccc1CN(C)C(=O)c1ccccc1Sc1ccccc1C#N,12.6,?,-5.4%,5.8%,-14.0%,?
CCN(CC)CCCNc1nc2ccccc2c2[nH]c3ccc(OC)cc3c12,-98.1*,2.91µM*,?,nt,20.6µM*,5.17µM*
CCOC(=O)c1c(NC(=O)COC(=O)c2ccc(O)cc2)sc(C(=O)N(C)C)c1C,-1.4,23.1µM*,-0.6%,?,-4.5%,?
COc1ccc(CNC(=O)Cc2c(C)c3c(cc(C)c4c(C)coc43)oc2=O)cc1OC,nt,-9.0%,nt,nt,nt,-4.7%
CCCCCCn1cc(CN2CC(N3CCCC3)CS2(=O)=O)nn1 (stereo not drawn),10.3,-18.7%,16.5%,nt,7.6%,-3.6%
SMILES,IL1B secr inh,DT40 TDP1 no CPT,HT1080-NT tox,ELG1 repair inh,HT1080 IDH1KD tx,TDP1 cell CPT
CCS(=O)(=O)N1CC(=O)N(c2cc(C)cc(C)c2)C(C)(C(=O)NC2CCCCC2)C1 (stereo not drawn),nt,-5.4%,nt,nt,nt,-11.2%
CC(C)(C)c1ccc(-c2nc(NCc3cccnc3)c3ccccc3n2)cc1,-65.5*,?,2.2%,?,-16.9%,?
O=C(CSc1nnc(CNC(=O)c2c(F)cccc2F)o1)Nc1ccc2c(c1)OCCO2,19.5,-25.5%,8.1%,0.5%,-11.3%,-19.1%
CC(C)CN(c1ccccc1)S(=O)(=O)c1nnc(NC(=O)C(C)C)s1,8.3,-4.6%,4.1%,4.6%,6.0%,0.5%
COc1cccc(OCc2nc3ccccc3[nH]2)c1,-15.3,?,-16.1%,?,-20.2%,13µM*
Cc1ccc2c(c1)-c1c(cnc3cc(-c4ccc(F)cc4)nn13)CO2,nt,-21.7%,nt,nt,nt,-22.7%
COC(=O)CCc1c(C)c(C(=O)c2cc(OC)c(OC)c(OC)c2)c2ccccn12,57.8,?,?,?,?,?
Cc1ccsc1C(=O)N1CCC1(C)C(=O)NCC(C)(C)C (stereo not drawn),9.1,-19.0%,17.6%,nt,10.9%,-24.5%
O=C(CNC(=O)C1COc2ccccc2O1)N/N=C/c1ccc(O)cc1O (stereo not drawn),75.5,6.51µM*,-13.9%,-19.4%,?,6.51µM*
CCOc1ccc(CCN2C(=S)N([C@@H](Cc3ccc(O)cc3)CN3CCC[C@@H]3CN3C(=S)NC[C@@H]3CC(C)C)C[C@@H]2Cc2ccccc2)cc1,-16.0,5.17µM*,-17.1%,nt,1.5%,4.61µM*
Cc1ccc([N+](=O)[O-])cc1N/C=C/C(=O)c1ccco1,4.9,20.6µM*,?,?,?,?
CC(OC(=O)C1=COCCO1)C(=O)NC1CCCC(C)C1C (stereo not drawn),1.5,-1.5%,-0.4%,nt,-4.4%,6.4%
Cc1cc(=O)[nH]c(N/N=C/c2cc(C)n(CC(F)(F)F)c2C)n1,9.9,7.31µM*,-18.5%,?,-6.3%,8.2µM*
CCCCN1C(=O)C(CC(=O)NC2CCCC2)CC(C(=O)N2CCCCCC2)=C1C (stereo not drawn),nt,-17.8%,-3.5%,nt,4.5%,-5.1%
CCOC(=O)CSc1nnc(Cc2ccc(OC)cc2)n1-c1ccccc1,8.6,-1.0%,-1.5%,18.9%,-2.3%,14.6%
O=C(NCc1ccc(Cl)cc1)c1ccc2ccccc2n1,12.2,-13.1%,-14.7%,?,-16.9%,3.5%
O=C(Cc1ccccc1)NCC(=O)N1CCN(c2ccc(F)cc2)CC1,47.4,?,2.0%,nt,-0.1%,-21.9%

# Bioassay records (PubChem BioAssay)
